Common to all, as to parameters: scale not given: direction of the effect not stated beside the values
The target in test [1] is Protein translocase subunit SecA (Escherichia coli (strain K12)) (UniProt P10408). Briefly: Assay to Identify E. coli SecA ATPase Inhibitors. It is filed as functional. The note with it: 30 µM.
The target of test [2] is T1, Ubiquitin-activating enzyme e1, putative (Leishmania donovani (strain BPK282A1)) (UniProt E9BSI1).
T1 sequence (whole entry): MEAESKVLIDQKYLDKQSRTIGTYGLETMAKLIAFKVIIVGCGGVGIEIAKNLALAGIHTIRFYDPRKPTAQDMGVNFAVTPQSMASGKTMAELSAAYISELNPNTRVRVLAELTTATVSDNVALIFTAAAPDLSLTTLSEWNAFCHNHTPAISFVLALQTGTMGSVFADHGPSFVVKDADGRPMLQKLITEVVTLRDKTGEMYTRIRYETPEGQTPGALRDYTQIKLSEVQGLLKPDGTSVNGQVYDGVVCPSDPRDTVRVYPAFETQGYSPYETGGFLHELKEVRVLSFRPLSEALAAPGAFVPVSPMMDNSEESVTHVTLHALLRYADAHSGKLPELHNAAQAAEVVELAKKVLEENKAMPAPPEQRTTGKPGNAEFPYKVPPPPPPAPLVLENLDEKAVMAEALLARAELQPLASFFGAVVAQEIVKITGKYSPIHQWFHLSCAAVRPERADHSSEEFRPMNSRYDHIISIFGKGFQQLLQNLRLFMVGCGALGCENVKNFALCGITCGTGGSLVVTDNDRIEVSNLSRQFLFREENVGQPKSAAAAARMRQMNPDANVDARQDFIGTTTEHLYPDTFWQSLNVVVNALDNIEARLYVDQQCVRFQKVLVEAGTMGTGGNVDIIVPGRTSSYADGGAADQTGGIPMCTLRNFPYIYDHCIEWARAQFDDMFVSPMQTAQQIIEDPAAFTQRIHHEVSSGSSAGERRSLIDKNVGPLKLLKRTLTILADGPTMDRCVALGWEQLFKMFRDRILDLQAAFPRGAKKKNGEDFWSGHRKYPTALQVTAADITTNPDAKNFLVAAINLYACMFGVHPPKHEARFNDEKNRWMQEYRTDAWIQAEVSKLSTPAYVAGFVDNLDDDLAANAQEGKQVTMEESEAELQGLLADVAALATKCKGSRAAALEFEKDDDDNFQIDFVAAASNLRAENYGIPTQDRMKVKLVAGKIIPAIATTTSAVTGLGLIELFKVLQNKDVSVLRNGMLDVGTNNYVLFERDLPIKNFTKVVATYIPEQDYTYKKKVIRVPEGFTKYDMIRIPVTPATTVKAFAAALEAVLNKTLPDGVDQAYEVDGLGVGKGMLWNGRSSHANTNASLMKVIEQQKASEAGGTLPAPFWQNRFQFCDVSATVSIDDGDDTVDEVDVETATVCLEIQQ
Briefly: Leishmania donovani Ubiquitin Activating Enzyme (LdE1). It is filed as functional. The note with it: 30 µM.

Test [3] addresses Sialic acid-binding Ig-like lectin 9 (Homo sapiens) (UniProt Q9Y336). Briefly: Hs-Siglec9 ALPHAscreen SOP 20170721. The note with it: 10 µM.
The subject of a further test is Trypanosoma cruzi. Briefly: Trypanosoma cruzi phosphomannomutase and mannose-1-phosphate guanylyltransferase assay. The test is classed as functional. The conditions noted are these: 10 µM.
Test [4] deals with T2, Arginase-2, mitochondrial (Homo sapiens) (UniProt P78540).
T2 sequence (whole entry): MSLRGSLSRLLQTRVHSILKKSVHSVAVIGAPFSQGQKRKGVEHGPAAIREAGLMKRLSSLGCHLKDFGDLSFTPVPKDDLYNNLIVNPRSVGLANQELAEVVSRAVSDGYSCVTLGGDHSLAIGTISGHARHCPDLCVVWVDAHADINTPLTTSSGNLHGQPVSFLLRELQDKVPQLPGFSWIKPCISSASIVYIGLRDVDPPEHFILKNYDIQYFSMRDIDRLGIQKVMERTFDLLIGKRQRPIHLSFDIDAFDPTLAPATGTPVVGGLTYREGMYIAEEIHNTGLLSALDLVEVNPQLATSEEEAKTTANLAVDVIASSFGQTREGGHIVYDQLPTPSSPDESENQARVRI
Briefly: in vitro enzyme assay to detect the production of urea directly proportional to the activity of Arginase II. Further: in the data most compounds retested in dose-response had high values. It is filed as functional. The note with it: 33.3 µM.

Test [5] addresses T3, Proteasome subunit beta (Trypanosoma cruzi) (UniProt O96673).
T3 sequence (whole entry): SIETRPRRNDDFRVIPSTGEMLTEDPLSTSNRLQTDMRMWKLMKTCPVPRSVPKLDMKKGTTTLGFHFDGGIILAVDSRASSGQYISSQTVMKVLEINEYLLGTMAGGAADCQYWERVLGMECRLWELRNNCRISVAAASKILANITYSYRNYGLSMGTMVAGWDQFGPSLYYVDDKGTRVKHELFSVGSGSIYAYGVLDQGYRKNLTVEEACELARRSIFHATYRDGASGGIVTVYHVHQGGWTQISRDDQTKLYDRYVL
Briefly: Trypanosoma cruzi proteasome chymotrypsin-like activity (TcProtChymo) assay. Further: in the data most compounds retested in dose-response had high values. The test is classed as functional. The conditions noted are these: 9.37 µM.

The species named for the next test is Homo sapiens. Briefly: To identify inhibition of the IFN signalling (Jak-Stat) pathway via expression of an eGFP reporter gene under the control of an IFN-stimulated response element (ISRE) containing MxA promoter. It is filed as functional. The note with it: 30 µM.
The target of test [6] is T4, Tyrosyl-tRNA synthetase, putative (Trypanosoma cruzi (strain CL Brener)) (UniProt Q4DSP6).
T4 sequence (whole entry): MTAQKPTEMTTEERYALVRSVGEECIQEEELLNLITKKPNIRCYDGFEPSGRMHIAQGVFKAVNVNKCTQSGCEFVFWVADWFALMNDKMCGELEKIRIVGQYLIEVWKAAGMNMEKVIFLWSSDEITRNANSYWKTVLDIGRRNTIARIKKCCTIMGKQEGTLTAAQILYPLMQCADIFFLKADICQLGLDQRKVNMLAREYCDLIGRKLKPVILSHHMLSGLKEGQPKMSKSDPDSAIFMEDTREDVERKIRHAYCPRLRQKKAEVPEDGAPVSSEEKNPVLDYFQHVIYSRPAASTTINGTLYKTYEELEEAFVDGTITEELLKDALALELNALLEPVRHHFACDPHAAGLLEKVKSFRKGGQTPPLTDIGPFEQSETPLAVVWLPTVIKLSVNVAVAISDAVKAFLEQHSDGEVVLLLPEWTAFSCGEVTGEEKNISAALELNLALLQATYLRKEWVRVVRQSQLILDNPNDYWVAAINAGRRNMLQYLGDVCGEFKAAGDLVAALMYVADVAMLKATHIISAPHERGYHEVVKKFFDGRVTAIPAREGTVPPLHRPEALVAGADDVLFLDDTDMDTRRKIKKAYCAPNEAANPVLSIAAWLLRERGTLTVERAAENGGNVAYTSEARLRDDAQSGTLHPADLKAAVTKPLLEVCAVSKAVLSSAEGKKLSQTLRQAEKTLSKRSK
Briefly: Trypanosoma cruzi tyrosyl tRNA synthetase (TcYRS) _High Tyrosine SOP. Further: in the data most compounds retested in dose-response had high values. The test is classed as functional. The note with it: 30 µM.

The target of test [7] is T4, Tyrosyl-tRNA synthetase, putative (Trypanosoma cruzi (strain CL Brener)). Briefly: Trypanosoma cruzi tyrosyl tRNA synthetase (TcYRS) SOP. It is filed as functional. The note with it: 30 µM.
Test [8] addresses Chromo domain-containing protein 1 (Saccharomyces cerevisiae (strain ATCC 204508 / S288c) (Baker's yeast)) (UniProt P32657). Briefly: ScCHD-1 Enzyme Inhibition Assay. Further: in the data most compounds retested in dose-response had high values. The conditions noted are these: 30 µM. It is filed as functional.

SMILES strings stand for the structures. For part of these data: Potency and affinity values are given separately.

Percent Effect data for 9 compounds are collected here from ChEMBL document CHEMBL3988442, “University of Dundee, Small-Polar-MMV Screening Library” (2021).

Chromo domain-containing protein 1 (Saccharomyces cerevisiae (strain ATCC 204508 / S288c) (Baker's yeast)), sequence (P32657 whole entry, the tested form may be a part): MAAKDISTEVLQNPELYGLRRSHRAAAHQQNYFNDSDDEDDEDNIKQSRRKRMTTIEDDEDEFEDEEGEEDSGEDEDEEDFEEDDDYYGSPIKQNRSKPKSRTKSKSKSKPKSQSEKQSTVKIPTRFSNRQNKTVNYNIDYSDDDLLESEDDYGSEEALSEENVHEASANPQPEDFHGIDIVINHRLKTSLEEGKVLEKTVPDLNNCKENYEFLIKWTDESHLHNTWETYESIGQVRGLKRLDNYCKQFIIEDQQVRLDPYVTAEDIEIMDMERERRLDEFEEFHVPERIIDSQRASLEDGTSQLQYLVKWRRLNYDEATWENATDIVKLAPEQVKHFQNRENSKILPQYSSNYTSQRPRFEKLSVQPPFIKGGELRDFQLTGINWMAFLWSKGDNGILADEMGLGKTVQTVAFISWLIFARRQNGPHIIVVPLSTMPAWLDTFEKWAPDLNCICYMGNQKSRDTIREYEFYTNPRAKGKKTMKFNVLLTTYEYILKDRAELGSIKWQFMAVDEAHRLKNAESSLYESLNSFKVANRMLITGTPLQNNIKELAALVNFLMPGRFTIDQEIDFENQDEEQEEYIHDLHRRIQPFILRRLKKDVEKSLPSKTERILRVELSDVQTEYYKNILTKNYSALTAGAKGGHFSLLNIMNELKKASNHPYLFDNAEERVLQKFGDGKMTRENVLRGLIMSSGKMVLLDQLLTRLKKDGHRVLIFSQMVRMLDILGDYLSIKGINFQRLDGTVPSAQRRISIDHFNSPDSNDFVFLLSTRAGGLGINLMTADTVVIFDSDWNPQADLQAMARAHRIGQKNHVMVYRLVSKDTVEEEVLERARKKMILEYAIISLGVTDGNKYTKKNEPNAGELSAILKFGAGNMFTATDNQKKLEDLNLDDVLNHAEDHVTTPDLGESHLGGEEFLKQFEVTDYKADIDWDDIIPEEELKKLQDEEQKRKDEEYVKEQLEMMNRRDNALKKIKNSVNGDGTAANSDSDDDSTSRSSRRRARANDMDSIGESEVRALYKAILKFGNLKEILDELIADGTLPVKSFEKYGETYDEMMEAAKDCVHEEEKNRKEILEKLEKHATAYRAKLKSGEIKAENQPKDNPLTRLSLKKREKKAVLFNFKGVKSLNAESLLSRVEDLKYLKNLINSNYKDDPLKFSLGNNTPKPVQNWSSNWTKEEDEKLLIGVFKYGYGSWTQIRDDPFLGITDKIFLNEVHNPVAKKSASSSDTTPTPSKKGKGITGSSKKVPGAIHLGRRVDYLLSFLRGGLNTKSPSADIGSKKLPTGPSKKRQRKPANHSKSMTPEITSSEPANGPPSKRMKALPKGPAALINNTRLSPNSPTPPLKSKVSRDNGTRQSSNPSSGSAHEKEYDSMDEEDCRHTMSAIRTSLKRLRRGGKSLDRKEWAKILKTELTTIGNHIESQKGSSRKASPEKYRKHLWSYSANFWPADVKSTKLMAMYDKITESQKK
Sialic acid-binding Ig-like lectin 9 (Homo sapiens), sequence (Q9Y336 whole entry): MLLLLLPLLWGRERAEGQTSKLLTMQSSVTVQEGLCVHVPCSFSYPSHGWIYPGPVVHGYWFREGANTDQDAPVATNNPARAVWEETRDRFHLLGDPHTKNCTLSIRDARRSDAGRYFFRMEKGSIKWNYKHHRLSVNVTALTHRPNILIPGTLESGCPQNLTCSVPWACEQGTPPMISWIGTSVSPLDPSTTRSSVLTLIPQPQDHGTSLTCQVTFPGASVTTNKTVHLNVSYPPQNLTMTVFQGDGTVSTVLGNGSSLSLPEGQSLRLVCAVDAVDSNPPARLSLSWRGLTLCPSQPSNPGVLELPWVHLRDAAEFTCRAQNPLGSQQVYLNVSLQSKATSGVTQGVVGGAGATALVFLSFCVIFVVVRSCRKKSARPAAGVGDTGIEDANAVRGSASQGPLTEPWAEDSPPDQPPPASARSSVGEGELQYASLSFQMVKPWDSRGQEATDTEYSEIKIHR
Protein translocase subunit SecA (Escherichia coli (strain K12)), sequence (P10408 whole entry): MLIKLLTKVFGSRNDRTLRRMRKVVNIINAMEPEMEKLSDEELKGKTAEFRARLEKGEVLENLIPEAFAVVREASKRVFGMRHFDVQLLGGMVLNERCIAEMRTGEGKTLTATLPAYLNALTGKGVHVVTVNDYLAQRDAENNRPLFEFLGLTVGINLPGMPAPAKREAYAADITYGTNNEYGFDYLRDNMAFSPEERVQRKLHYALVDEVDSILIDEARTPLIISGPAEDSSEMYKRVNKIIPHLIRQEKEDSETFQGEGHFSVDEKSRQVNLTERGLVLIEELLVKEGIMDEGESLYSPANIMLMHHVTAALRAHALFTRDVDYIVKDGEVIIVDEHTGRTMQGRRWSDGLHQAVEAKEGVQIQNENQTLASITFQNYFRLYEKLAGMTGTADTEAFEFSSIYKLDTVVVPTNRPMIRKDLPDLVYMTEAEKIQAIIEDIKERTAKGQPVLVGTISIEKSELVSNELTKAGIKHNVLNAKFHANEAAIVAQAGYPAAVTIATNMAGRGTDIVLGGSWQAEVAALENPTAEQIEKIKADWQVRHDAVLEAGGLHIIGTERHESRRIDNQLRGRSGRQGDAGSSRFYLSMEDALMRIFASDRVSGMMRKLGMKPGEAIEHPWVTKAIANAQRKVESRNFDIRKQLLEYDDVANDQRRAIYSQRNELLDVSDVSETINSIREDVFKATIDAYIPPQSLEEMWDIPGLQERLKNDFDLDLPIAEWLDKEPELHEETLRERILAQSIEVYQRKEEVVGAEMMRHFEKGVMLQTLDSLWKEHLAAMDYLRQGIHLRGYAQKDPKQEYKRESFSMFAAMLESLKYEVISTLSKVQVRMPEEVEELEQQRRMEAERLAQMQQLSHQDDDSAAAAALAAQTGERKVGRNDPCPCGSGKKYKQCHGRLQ

`Cc1noc(C2CCN(C(=O)CCc3nccs3)CC2)n1`: the Percent Effect is 0.362% in test [1]; 17.9% in test [2]; -8.4% in test [3]; -1.78% in the test on Trypanosoma cruzi; 3.28% in test [4]; 5.72% in test [5]. Besides, the Percent Effect in the test listed under Homo sapiens was 17.8%; in [6] it was 6.22%; in test [7], 13.2%; in test [8] it was -4.78%.
`COc1ccc(C(N)c2cccc(S(C)(=O)=O)c2)cc1` (stereo not given): the Percent Effect was -6.1% in [1]; 18.7% in test [2]; 7.33% in test [3]; 2.41% in the test on Trypanosoma cruzi; -6.65% in test [4]; 4.83% in [5]. Besides, the Percent Effect in the test listed under Homo sapiens was 9.08%; in test [6], 4.74%; in test [7], 15.4%; in test [8], -12.4%.
`CCOCCN1CCCC(c2cc(C(N)=O)[nH]n2)C1` (stereo not given): the Percent Effect in [1] was -1.61%; in test [2], 0%; in test [3], 5.24%; with Trypanosoma cruzi it was -4.22%; in [4], 3.99%; in [5], 8.06%. Further, the Percent Effect in the test filed under Homo sapiens was 13.9%; in [6] it was 3.68%; in [7], 7.69%; in test [8], -5.54%.
Consider `CN(Cc1ccco1)[C@@H]1CN(Cc2ccc(F)cc2)C[C@@H]2CCCO[C@@H]21`, for which the Percent Effect was -5.51% in test [1]; 9.09% in test [2]; -4.8% in test [3]; -5.16% with Trypanosoma cruzi; -6.48% in test [4]; 15.4% in [5]. Further, the Percent Effect in the test filed under Homo sapiens is -5.78%; in test [6], 3.68%; in test [7] it was 12.8%; in test [8], -3.55%.
Take `CCc1nc(C2CCCN2C(=O)c2nc(C)n3ccccc23)no1` (stereo not given): the Percent Effect in [1] is -0.63%; in [2] it was 2.67%; in test [3], -0.749%; with Trypanosoma cruzi it was -5.02%; in test [4], 4.43%; in test [5], 3.65%. In addition, the Percent Effect in the test filed under Homo sapiens was 15%; in [6], 4.74%; in test [7] it was 5.13%; in test [8], -15.8%.
Turning to `O=C(O)c1csc(S(=O)(=O)Nc2cccc(OC(F)F)c2)c1`, the Percent Effect in test [1] is -5.06%; in test [2] it was -7.69%; in test [3], -2.43%; in the test on Trypanosoma cruzi, -1.03%; in test [4] it was 5.74%; in test [5] it was 8.11%. Besides, the Percent Effect in the test filed under Homo sapiens was 2.87%; in test [6], -5.26%; in test [7], 1.21%; in test [8], -6.19%.
For `Cc1cc(NC(=O)N(CC2CCOC2)C2CC2)no1` (stereo not given), the Percent Effect in test [1] was -2.1%; in test [2] it was 13.3%; in test [3], 6.54%; in the test with Trypanosoma cruzi, 1.21%; in test [4], 2.22%; in test [5], 6.7%. Also, the Percent Effect is 21.8% in the test filed under Homo sapiens, 5.79% in test [6], 12.8% in test [7] and -7.01% in test [8].
Regarding `Cc1cc(C)cc(OCC(=O)NC2CCN(S(C)(=O)=O)CC2)c1`, the Percent Effect in [1] is -3.04%; in test [2], 13%; in test [3], -6.89%; in the test with Trypanosoma cruzi it was -8.58%; in test [4] it was -1.84%; in test [5] it was 8.77%. In addition, the Percent Effect was 14.6% in the test listed under Homo sapiens, 3.92% in test [6], 16.5% in test [7] and -7.11% in test [8].
Consider `Cc1noc(C(C)C)c1C(=O)NCCCN1CCCC1`, for which the Percent Effect in [1] is -2.44%; in test [2], 26%; in test [3] it was 0.986%; in the test with Trypanosoma cruzi, 1.12%; in test [4] it was -3.48%; in [5], 12.1%. Further, the Percent Effect was 8.55% in the test filed under Homo sapiens, 7.84% in [6], 30.6% in test [7] and -13.2% in test [8].
